# Results reported in PubChem BioAssay.
# “And” between values parts separate entries of the source, which are not always exact repeats. Equal entries are not always repeated. The source made the active and inactive calls.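 Rule for the calls, unless noted: active = z-score of at least 1.8 in each of two replicates, scored against plate mean and spread of sample wells; inactive = the rest.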
# How the values were obtained:
# [1] = target: NAD(+) hydrolase SARM1 (Homo sapiens) (UniProt Q6SZW1); experiment: blocking NAD cleavage by SARM1 SAM-TIR – cell lysate, NAD-Glo luminescence (AID 1508614;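 active = compound whose remaining NAD level is above about 45 nM, limit read from the data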;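 note: higher remaining NAD means stronger inhibition of SARM1 NADase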); conditions: SAM-TIR HEK293T lysate NADase, at 1 µM, stronger effect = higher value
# Sequence of NAD(+) hydrolase SARM1 (Homo sapiens) (Q6SZW1 whole entry, looked up, the tested form may be a part): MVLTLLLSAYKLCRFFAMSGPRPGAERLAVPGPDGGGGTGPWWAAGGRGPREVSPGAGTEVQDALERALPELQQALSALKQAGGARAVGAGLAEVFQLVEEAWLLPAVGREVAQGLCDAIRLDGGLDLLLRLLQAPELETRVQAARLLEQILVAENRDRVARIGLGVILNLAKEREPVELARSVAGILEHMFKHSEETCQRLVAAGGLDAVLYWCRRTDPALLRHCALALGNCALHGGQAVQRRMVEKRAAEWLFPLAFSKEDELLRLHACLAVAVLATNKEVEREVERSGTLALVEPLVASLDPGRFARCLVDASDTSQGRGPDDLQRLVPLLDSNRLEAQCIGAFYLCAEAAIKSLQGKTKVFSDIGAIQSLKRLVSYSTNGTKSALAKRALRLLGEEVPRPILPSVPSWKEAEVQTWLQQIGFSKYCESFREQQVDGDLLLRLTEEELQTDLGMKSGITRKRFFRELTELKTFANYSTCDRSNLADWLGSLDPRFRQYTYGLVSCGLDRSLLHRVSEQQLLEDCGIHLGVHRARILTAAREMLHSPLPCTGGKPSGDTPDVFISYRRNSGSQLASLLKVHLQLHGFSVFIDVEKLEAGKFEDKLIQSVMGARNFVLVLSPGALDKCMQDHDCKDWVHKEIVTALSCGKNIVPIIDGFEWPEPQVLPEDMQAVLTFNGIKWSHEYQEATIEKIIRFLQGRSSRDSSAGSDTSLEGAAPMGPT
# [2] = target: Mitogen-activated protein kinase 7 (Homo sapiens) (UniProt Q13164); experiment: Gal4-ERK5 driven luciferase induction – cell-based, HTS, primary screen (AID 1508626;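 active = luciferase signal above three times the same-plate solvent-only control wells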;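 note: luciferase driven by Gal4-ERK5 fusion binding five Gal4 sites before minimal TATA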); conditions: HeLa Gal4-ERK5 transactivation, 18 h, at 5 µM, stronger effect = higher value
# Sequence of Mitogen-activated protein kinase 7 (Homo sapiens) (Q13164 whole entry, looked up, the tested form may be a part): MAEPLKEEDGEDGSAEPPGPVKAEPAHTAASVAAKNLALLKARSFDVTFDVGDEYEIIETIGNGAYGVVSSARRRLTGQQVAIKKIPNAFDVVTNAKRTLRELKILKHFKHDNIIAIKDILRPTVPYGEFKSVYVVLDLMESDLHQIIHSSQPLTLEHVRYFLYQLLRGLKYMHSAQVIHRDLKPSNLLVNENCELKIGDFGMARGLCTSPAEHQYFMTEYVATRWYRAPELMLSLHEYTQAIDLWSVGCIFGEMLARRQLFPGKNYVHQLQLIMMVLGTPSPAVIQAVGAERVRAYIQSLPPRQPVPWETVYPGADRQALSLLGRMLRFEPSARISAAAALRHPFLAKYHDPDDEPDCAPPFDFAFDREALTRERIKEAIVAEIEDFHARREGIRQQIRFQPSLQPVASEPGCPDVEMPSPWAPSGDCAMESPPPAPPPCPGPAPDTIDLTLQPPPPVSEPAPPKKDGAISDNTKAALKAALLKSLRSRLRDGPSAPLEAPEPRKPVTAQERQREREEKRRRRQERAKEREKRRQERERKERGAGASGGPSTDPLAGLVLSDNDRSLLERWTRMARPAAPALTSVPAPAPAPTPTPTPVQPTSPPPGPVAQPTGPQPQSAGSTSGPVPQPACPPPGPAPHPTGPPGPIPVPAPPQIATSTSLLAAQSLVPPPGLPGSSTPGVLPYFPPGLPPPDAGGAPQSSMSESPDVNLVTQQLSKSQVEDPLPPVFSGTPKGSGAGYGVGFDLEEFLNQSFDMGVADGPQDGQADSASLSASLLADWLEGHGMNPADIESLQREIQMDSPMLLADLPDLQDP
# [3] = galactose survival enhancers in mitochondrial complex I cybrids – cell-based, galactose medium, ATP luminescence, primary screen (AID 1645843); conditions: complex I mutant cybrid cells, 72 h, stronger effect = higher value;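 note: positive z means more ATP and so rescue of galactose-driven cybrid death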
# [4] = growth inhibition, single agent or in combination, cell-based, chromothripsis tumors, cisplatin or BGB combos (AID 1671449; in the data active = inhibition above about 80%;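 note: cells exposed for 96 hours; 0% = vehicle DMSO and 100% = killing by high DMSO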); conditions: LFS_MB_P medulloblastoma cells
# [5] = growth inhibition, single agent and combos, cell-based, chromothripsis tumors, cisplatin or BGB combos (AID 1671450; in the data active = inhibition above about 80%;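 note: cells exposed to compound for four days; 0% = vehicle DMSO and 100% = cell killing by high DMSO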); conditions: HDN33 neuroblastoma cells, stronger effect = higher value
# [6] = growth inhibition, single agents and combos, ICB984, cell-based, cisplatin or BGB combos, synergistic combos for chromothripsis tumors (AID 1671451; call rule not given here;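 note: cells exposed for 96 hours before readout; 0% = vehicle DMSO and 100% = killing by high DMSO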); conditions: ICB984 medulloblastoma cells, drug combinations, stronger effect = higher value
# [7] = growth inhibition, single agents and combos, LFS_MB_1R, cell-based, cisplatin or BGB combos, synergistic combos for chromothripsis tumors (AID 1671452; in the data active = inhibition above about 80%;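 note: cells exposed for 96 hours before readout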); conditions: LFS_MB_1R medulloblastoma cells, stronger effect = higher value
# [8] = growth inhibition, single agents and combos, HTB85, cell-based, BGB or cisplatin IC20 combos, synergistic combos for chromothripsis tumors (AID 1671453; in the data active = inhibition above about 80%;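 note: cells exposed for 96 hours before readout; 0% = vehicle DMSO and 100% = high DMSO killing control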); conditions: HTB85 osteosarcoma cells, drug combinations, stronger effect = higher value
# [9] = growth inhibition, single agents and combos, CRL2098, cell-based, BGB or cisplatin IC20 combos, synergistic combos for chromothripsis tumors (AID 1671454; in the data active = inhibition above about 80%;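 note: cells exposed for 96 h before readout; 0% = vehicle DMSO and 100% = killing by high DMSO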); conditions: CRL2098 osteosarcoma cells, drug combinations, stronger effect = higher value
# [10] = growth inhibition, single agents and combos, HD-MB03, cell-based, BGB or cisplatin IC20 combos, synergistic combos for chromothripsis tumors (AID 1671455; in the data active = inhibition above about 83%;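 note: 0% = vehicle DMSO and 100% = high DMSO as cytotoxic control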); conditions: HD-MB03 medulloblastoma cells, stronger effect = higher value
# [11] = growth inhibition, single agents and combos, UWB1.289, cell-based, BGB or cisplatin combos, synergistic combos for chromothripsis tumors (AID 1671456; in the data active = inhibition above about 80%;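 note: cells exposed to compound for four days; 0% = vehicle DMSO and 100% = killing by high DMSO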); conditions: UWB1.289 ovarian carcinoma cells, stronger effect = higher value
# [12] = growth inhibition, single agents and combos, LFS_MB_2R, cell-based, cisplatin combos, synergistic combos for chromothripsis tumors (AID 1671457; in the data active = inhibition above about 80%;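 note: cells exposed to compound for four days before readout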); conditions: LFS_MB_2R medulloblastoma cells, stronger effect = higher value
# [13] = growth inhibition, MDA-MB-436, cell-based, BGB or cisplatin combos, synergistic combos for chromothripsis tumors (AID 1671458; call rule not given here;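 note: cells exposed for 96 hours; 0% = vehicle DMSO and 100% = killing by high DMSO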); conditions: MDA-MB-436 breast carcinoma growth inhibition, drug combinations, stronger effect = higher value
# [14] = UWB1.289_BRCA1 ovarian cancer growth, cell-based, BGB or cisplatin combinations (AID 1671459; in the data active = inhibition above about 80%); conditions: UWB1.289 BRCA1 ovarian carcinoma, drug combinations, stronger effect = higher value
# [15] = drug combination toxicity in non-malignant astrocytes – cell-based, BGB or cisplatin IC20 combos, cytotoxicity control for chromothriptic childhood tumor combination screen (AID 1671460; in the data active = inhibition above about 80%;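 note: cells exposed to compounds for 96 hours before viability readout; 0% = vehicle and 100% = killing control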); conditions: Human astrocytes, viability inhibition, drug combinations, at 0.5 µM, stronger effect = higher value
# [16] = BT084 cell growth, single and combined drugs, ICGC_MB145, cisplatin and BGB IC40 combos (AID 1671461; in the data active = inhibition above about 80%;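 note: cells exposed to drugs for 96 hours; 0% = vehicle DMSO and 100% = high DMSO full killing control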); conditions: BT084 medulloblastoma cells, drug combinations, stronger effect = higher value
# [17] = RCMB18 cell growth, single agent and combined, cisplatin and BGB IC40 combos (AID 1671462; in the data active = inhibition above about 80%;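 note: cells exposed to compound for four days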); conditions: RCMB18 medulloblastoma cells, stronger effect = higher value
# [18] = CRL1545 cell growth, single agent and combined, cisplatin and BGB IC20 combos (AID 1671464; in the data active = inhibition above about 80%;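 note: cells exposed to compound for 96 hours before readout; 0% = vehicle DMSO and 100% = high DMSO killing control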); conditions: CRL1545 osteosarcoma cells, stronger effect = higher value
# [19] = measured here: combination with BGB IC40, at 0.05 µM
# [20] = measured here: with BGB IC20 combination, at 0.5 µM
# [21] = measured here: with cisplatin IC20 combination, at 0.5 µM
# [22] = measured here: combination with cisplatin, at 0.5 µM
# [23] = measured here: combination with cisplatin, at 5 µM
smiles,measurement,setting,value
CC(CN(C)C)CN1c2ccccc2CCc2ccccc21 (configuration not stated),remaining NAD,[1],10 nM (inactive)
same,luciferase signal,[2],64 AU (inactive)
same,z-score,[3],-1.16 (inactive)
CN(C)/N=N/c1nc[nH]c1C(N)=O,remaining NAD,[1],10 nM (inactive)
same,luciferase signal,[2],28 AU (inactive)
same,z-score,[3],-1.27 (inactive)
same,inhibition,"[4]; at 0.5 µM, stronger effect = higher value",-23.9% (inactive) and -10.4% (inactive)
same,inhibition,"[4]; measured here: combination with BGB IC20, at 0.005 µM",22.6% and -26.8%
same,inhibition,"[4]; measured here: combination with BGB IC40, at 0.005 µM",-4.64% and -12.1%
same,inhibition,[4]; [19],6.08% and -27.5%
same,inhibition,"[4]; measured here: combination with cisplatin, at 0.5 µM, stronger effect = higher value",-35.1% and -31.1%
same,inhibition,"[4]; measured here: combination with cisplatin, at 5 µM, stronger effect = higher value",-14.4% and -39%
same,inhibition,"[5]; BGB combo, at 5 µM",18.6% and -37%
same,inhibition,[5]; at 0.5 µM,0.39% (inactive) and -45.8% (inactive)
same,inhibition,"[5]; cisplatin combo, at 5 µM",25.6% and -37.1%
same,inhibition,[5]; [20],-1.18% and -51%
same,inhibition,[5]; [21],-5.95% and -47.5%
same,inhibition,"[5]; single agent, at 5 µM",47.2% and 2.95%
same,inhibition,"[6]; BGB IC20 combo, at 0.005 µM",0.732% and 6.78%
same,inhibition,"[6]; BGB IC40 combo, at 0.005 µM",-12.9% and -11.7%
same,inhibition,"[6]; BGB IC40 combo, at 0.05 µM",12.2% and -40.2%
same,inhibition,[6]; at 0.5 µM,-9.82% (inactive) and -15.2% (inactive)
same,inhibition,"[6]; cisplatin combo, at 0.05 µM",9.76% and -45.2%
same,inhibition,"[6]; cisplatin combo, at 0.5 µM",-14.5% and -8.2%
same,inhibition,"[6]; cisplatin combo, at 5 µM",-16% and -22.9%
same,inhibition,"[6]; measured here: 5 uM single agent, at 5 µM",-26.7% and -20.4%
same,inhibition,[7]; at 0.5 µM,-6.85% (inactive) and -29.4% (inactive)
same,inhibition,[7]; [19],-7.35% and -52.3%
same,inhibition,[7]; [22],9.4% and -47.7%
same,inhibition,[7]; [23],3.18% and -94.1%
same,inhibition,[8]; at 0.5 µM,-1.95% (inactive) and -35.1% (inactive)
same,inhibition,"[8]; measured here: with BGB IC20, at 0.5 µM",3.62% and -33.2%
same,inhibition,"[8]; measured here: with BGB IC20, at 5 µM",-31.2% and -31.5%
same,inhibition,"[8]; measured here: with cisplatin IC20, at 0.5 µM",-17.3% and -45.8%
same,inhibition,"[8]; measured here: with cisplatin IC20, at 5 µM",-16% and -61.7%
same,inhibition,"[8]; single agent, at 5 µM",-8.44% and -20.4%
same,inhibition,[9]; at 0.5 µM,-3.56% (inactive) and -92.1% (inactive)
same,inhibition,"[9]; measured here: combination with BGB at IC20, at 0.5 µM",-50.1% and -47.1%
same,inhibition,"[9]; measured here: combination with cisplatin at IC20, at 0.5 µM",34.4% and -173%
same,inhibition,[10]; at 0.5 µM,0.8% (inactive) and -6.95% (inactive)
same,inhibition,"[10]; measured here: combo with BGB at IC20, at 0.5 µM",4.98% and -8.86%
same,inhibition,"[10]; measured here: combo with cisplatin at IC20, at 0.5 µM",-6.17% and -0.723%
same,inhibition,[11]; at 0.5 µM,18.9% (inactive) and 3.21% (inactive)
same,inhibition,"[11]; measured here: inhibition with BGB combination, at 0.05 µM",0.064% and -13.3%
same,inhibition,"[11]; measured here: inhibition with cisplatin combination, at 0.05 µM",3.6% and -43.6%
same,inhibition,[12]; at 0.5 µM,10.1% (inactive) and -20.6% (inactive)
same,inhibition,[12]; [22],14.2% and -25.1%
same,inhibition,[12]; [23],-36.9% and -16%
same,inhibition,[13]; at 0.5 µM,1.6% (inactive) and -18.5% (inactive)
same,inhibition,"[13]; measured here: BGB combination, at 0.5 µM",7.15% and -18%
same,inhibition,"[13]; measured here: BGB combination, at 5 µM",1.32% and -19%
same,inhibition,"[13]; measured here: cisplatin combination, at 0.5 µM",0.111% and -24.2%
same,inhibition,"[13]; measured here: cisplatin combination, at 5 µM",-5.49% and -14.5%
same,inhibition,"[14]; BGB combination, concentration series, at 5 µM",47.3% and 36.9%
same,inhibition,[14]; at 0.5 µM,15.9% (inactive) and 4.03% (inactive)
same,inhibition,"[14]; cisplatin combination, concentration series, at 5 µM",53.7% and 25.2%
same,inhibition,[15],-0.79% (inactive) and 0.55% (inactive)
same,inhibition,[15]; measured here: combo with BGB IC20,-3.87% and 2.32%
same,inhibition,[15]; measured here: combo with cisplatin IC20,-4.67% and -1.77%
same,inhibition,[16]; at 0.5 µM,-1.62% (inactive) and -14.7% (inactive)
same,inhibition,"[16]; cisplatin combination, at 0.5 µM",-8.23% and -62.9%
same,inhibition,"[16]; cisplatin combination, at 5 µM",1.87% and -8.42%
same,inhibition,"[16]; measured here: BGB IC40 combination 0.05 uM, at 0.05 µM",46.6% and -5.42%
same,inhibition,"[16]; single agent, at 5 µM",-9.68% and -13.7%
same,inhibition,[17]; at 0.5 µM,-1.34% (inactive) and -9.83% (inactive)
same,inhibition,"[17]; cisplatin combo, at 5 µM",6.92% and -42.9%
same,inhibition,"[17]; measured here: BGB IC40 combination, at 0.05 µM",-11.2% and -7.61%
same,inhibition,[17]; [22],10.1% and -9.31%
same,inhibition,"[17]; single agent, at 5 µM",3.33% and -8.99%
same,inhibition,[18]; at 0.5 µM,-2.87% (inactive) and -54.9% (inactive)
same,inhibition,[18]; [20],-14.8% and -42.6%
same,inhibition,[18]; [21],0.906% and -63.6%
same,inhibition,"[18]; single agent, at 0.05 µM",-1.35% and -67.8%
same,inhibition,"[18]; single agent, at 5 µM",10.4% and -50.2%
Cc1nc2sccn2c(=O)c1CCN1CCC(=C(c2ccc(F)cc2)c2ccc(F)cc2)CC1,remaining NAD,[1],10 nM (inactive)
same,luciferase signal,[2],152 AU (active)
same,z-score,[3],-1.37 (inactive) and -0.82 (inactive)
CC(=O)OCC1=C(C(=O)O)N2C(=O)[C@@H](NC(=O)Cc3cccs3)[C@H]2SC1,remaining NAD,[1],10 nM (inactive)
same,luciferase signal,[2],52 AU (inactive)
same,z-score,[3],0.015 (inactive)
COCCc1ccc(OCC(O)CNC(C)C)cc1 (configuration not stated),remaining NAD,[1],10 nM (inactive)
same,luciferase signal,[2],40 AU (inactive)
same,z-score,[3],0.4 (inactive) and 0.695 (inactive)
CCN(CC)CCNC(=O)c1ccc(NC(C)=O)cc1,remaining NAD,[1],10 nM (inactive)
same,luciferase signal,[2],32 AU (inactive)
same,z-score,[3],0.34 (inactive)
CCCCCCCCCCCCCCCCOP(=O)([O-])OCC[N+](C)(C)C,remaining NAD,[1],10 nM (inactive)
same,luciferase signal,[2],132 AU (inactive)
same,z-score,[3],-0.3 (inactive)
Cc1c(Cl)cccc1Nc1ccccc1C(=O)O,remaining NAD,[1],10 nM (inactive)
same,luciferase signal,[2],52 AU (inactive)
same,z-score,[3],1.29 (inactive)
COc1cccc2c1C(=O)c1c(O)c3c(c(O)c1C2=O)C[C@@](O)(C(=O)CO)C[C@@H]3O[C@H]1C[C@H](N)[C@H](O)[C@H](C)O1,remaining NAD,[1],10 nM (inactive)
same,luciferase signal,[2],32 AU (inactive)
same,z-score,[3],-0.63 (inactive) and -2.04 (inactive)
Cn1cnc2c1c(=O)[nH]c(=O)n2C,remaining NAD,[1],10 nM (inactive)
same,luciferase signal,[2],60 AU (inactive)
same,z-score,[3],0.475 (inactive)
Cc1cc(C(C)(C)C)c(O)c(C)c1CC1=NCCN1,remaining NAD,[1],10 nM (inactive)
same,luciferase signal,[2],28 AU (inactive)
same,z-score,[3],0.16 (inactive) and -0.235 (inactive) and 0.51 (inactive)
CCN1CCN(C(=O)N[C@@H](C(=O)N[C@@H]2C(=O)N3C(C(=O)O)=C(CSc4nnnn4C)CS[C@H]23)c2ccc(O)cc2)C(=O)C1=O,remaining NAD,[1],10 nM (inactive)
same,luciferase signal,[2],88 AU (inactive)
same,z-score,[3],-0.045 (inactive)
Nc1ccc(S(=O)(=O)Nc2ccnn2-c2ccccc2)cc1,remaining NAD,[1],10 nM (inactive)
same,luciferase signal,[2],96 AU (inactive)
same,z-score,[3],0.735 (inactive)
O=C(N[C@H](CO)[C@H](O)c1ccc([N+](=O)[O-])cc1)C(Cl)Cl,remaining NAD,[1],10 nM (inactive)
same,luciferase signal,[2],88 AU (inactive)
same,z-score,[3],-0.74 (inactive)
COC(=O)Nc1nc2ccc(Sc3ccccc3)cc2[nH]1,remaining NAD,[1],10 nM (inactive)
same,luciferase signal,[2],36 AU (inactive)
same,z-score,[3],-1.72 (inactive)
COc1ccc2c(c1)c(CC(=O)OCC(=O)O)c(C)n2C(=O)c1ccc(Cl)cc1,remaining NAD,[1],10 nM (inactive)
same,luciferase signal,[2],52 AU (inactive)
same,z-score,[3],0.565 (inactive)
COCCCC/C(=N\OCCN)c1ccc(C(F)(F)F)cc1,remaining NAD,[1],10 nM (inactive)
same,luciferase signal,[2],88 AU (inactive)
same,z-score,[3],-0.665 (inactive) and -0.645 (inactive)
COc1ccc(CN(CCN(C)C)c2ccccn2)cc1,remaining NAD,[1],18 nM (inactive)
same,luciferase signal,[2],88 AU (inactive)
same,z-score,[3],-0.145 (inactive) and 0.84 (inactive) and 0.65 (inactive)
